Hits are enriched below; roughly 4.8% of the tested compounds scored in any of these assays.
DAX1 inh-1 = DAX1 (NR0B1) inhibitors on StAR promoter, primary screen, cell-based, luminescence, SF-1 (NR5A1), full-length DAX-1 | 370,000 tested, 1.1% active | inhibition, % at 6.8 µM | HEK293T StAR-luciferase reporter, SF-1/DAX-1 repression relief;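 active = inhibition above the mean over all tested compounds plus 3 SD, cut at about 3.6% in these data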;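 note: higher inhibition means more luminescence from relief of DAX-1 repression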
SMARCA2 act = SMARCA2 (BRM) function activators, primary screen, cell-based, luminescence, high throughput; MG213 cells, MMTV-luciferase reporter, dexamethasone, overnight; activation, % at 9.1 µM; 370,000 tested, 1% active; AID 652017, 2013; in the data active = activation above about 7.8%
hcDAF-12 act = H. contortus DAF-12 nuclear receptor activators, primary screen, cell-based, luminescence, HEK293, lit1-tk-luc reporter; 370,000 tested, 1.4% active; activation, % at 6.8 µM; AID 652067, 2013; HEK293 hcDAF-12 lit1-tk-luc reporter; 0% DMSO, 100% Δ7-dafachronic acid;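 active = activation above the mean of all tested compounds plus 3 SD, cut at about 5.5% in these data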
ssDAF-12 act = S. stercoralis DAF-12 nuclear receptor activators, primary screen, cell-based, luminescence, HEK293, GRIP1 co-expression, lit1-tk-luc; AID 652126, 2013; 370,000 tested, 1% active; Nuclear hormone receptor DAF-12 (Strongyloides stercoralis); activation, % at 6.8 µM; HEK293 ssDAF-12/GRIP1 lit1-tk-luc reporter; % of 3 µM dafachronic acid response;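 active = activation above the mean over all tested compounds plus 3 SD, cut at about 0.9% in these data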
DAX1 inh-2 = DAX1 (NR0B1) inhibitors, primary screen, cell-based, HEK293, Gal4-DAX1, luciferase luminescence; 340,000 tested, 0.99% active; inhibition, % at 6.75 µM; HEK293 Gal4-DAX1 luciferase reporter;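 active = inhibition above the mean over all tested compounds plus 3 SD, cut at about 4.2% in these data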;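 note: inhibition shows as a rise in luminescence from relieved DAX1 repression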
hgDAF-12 ag = H. glycines DAF-12 receptor agonists, primary screen, cell-based, luminescence, HEK293, GAL4 fusion, UAS-luciferase; Nuclear hormone receptor DAF-12 (Heterodera glycines), GAL4 fusion; HEK293 GAL4-hgDAF12 UAS-luciferase reporter, agonist luminescence; normalized to butyrate control; activation, % at 6.8 µM; 370,000 tested, 1.8% active;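 active = activation above a cutoff set at the mean of all screened compounds plus 3 SD, cut at about 10% in these data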
SMARCA2 act conf = SMARCA2 (BRM) function activators, confirmation, cell-based, luminescence, triplicate; shares compounds with SMARCA2 act; 3,500 tested, 30% active; MG213 cells, MMTV-luciferase with dexamethasone, overnight; MG213 cells expressing E1A, Rb sequestered; DMSO wells 0%, reference activator 100%; activation, % at 9.1 µM; AID 652260, 2013;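 active = activation above its plate's cutoff, the mean activation of tested wells plus 3 SD, cut at about 7.9% in these data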
VP16 Luc act = GAL4-VP16 luciferase reporter activation, counter-screen for SMARCA2 (BRM) activator project, cell-based, pG5luc, luminescence, high throughput; shares compounds with SMARCA2 act; HEK293 GAL4-VP16 pG5luc reporter; scaled: DMSO wells 0%, SAHA wells 100%; activation, % at 9.1 µM; 3,500 tested, 41% active; AID 686939, 2013;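 active = activation above the solvent-only control well mean plus 3 SD, averaged across control plates, cut at about 5.2% in these data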
LXRb hcDAF ctr = LXR agonists, Gal4 luciferase reporter, confirmation, counter-screen for hcDAF-12 agonist project, cell-based, luminescence, HEK293, H. contortus campaign; shares compounds with hcDAF-12 act; HEK293 Gal4-LXR tk-luc reporter, 24 h; normalized: DMSO 0%, positive control 100%; activation, % at 6.8 µM; 3,400 tested, under 10 active; AID 743027, 2013;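 active = mean percent activation of the reporter above a cutoff set as the average over tested compounds plus their standard deviation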
Target sequence (P55055 whole entry, looked up, the tested form may be a part): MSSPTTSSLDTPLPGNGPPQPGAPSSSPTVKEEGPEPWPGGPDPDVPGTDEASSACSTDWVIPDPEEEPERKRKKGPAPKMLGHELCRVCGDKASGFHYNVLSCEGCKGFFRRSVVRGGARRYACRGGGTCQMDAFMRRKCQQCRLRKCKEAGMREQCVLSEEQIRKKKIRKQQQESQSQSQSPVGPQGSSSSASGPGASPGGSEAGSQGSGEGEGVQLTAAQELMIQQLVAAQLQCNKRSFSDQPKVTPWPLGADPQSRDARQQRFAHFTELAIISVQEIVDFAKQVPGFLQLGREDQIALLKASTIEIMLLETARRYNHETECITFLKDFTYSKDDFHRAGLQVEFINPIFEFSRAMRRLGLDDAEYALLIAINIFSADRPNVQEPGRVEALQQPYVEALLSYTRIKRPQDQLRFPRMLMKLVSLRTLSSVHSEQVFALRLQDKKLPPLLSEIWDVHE
hcDAF12 ag = H. contortus DAF-12 receptor agonists, confirmation, cell-based, luminescence, HEK293, lit1-tk-luc, triplicate; shares compounds with hcDAF-12 act; HEK293 hcDAF-12 lit1-tk-luc reporter; % of Δ7-dafachronic acid response; activation, % at 6.8 µM; 3,400 tested, 61% active; AID 743032, 2013;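 active = mean activation across triplicate tests above the threshold derived from the earlier primary screen, cut at about 5.5% in these data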
hgDAF12 conf = H. glycines DAF-12 receptor agonists, confirmation, cell-based, luminescence, HEK293, GAL4-LBD fusion. HEK293 GAL4-hgDAF12 luciferase reporter, agonist mode; percent of butyrate response. activation, % at 6.8 µM. 3,300 tested, 80% active. shares compounds with hgDAF-12 ag. AID 743050, 2013;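 active = mean activation over triplicate wells above the hit cutoff derived from the earlier primary screen, cut at about 11% in these data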
LXRb DAF12 ctr = LXR agonists, Gal4 luciferase reporter, confirmation, counter-screen for hgDAF-12 agonist project, cell-based, luminescence, HEK293, H. glycines campaign. shares compounds with hgDAF-12 ag. 24 h. activation, % at 6.8 µM. 3,300 tested, under 10 active. AID 743051, 2013;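 active = mean activation of the triplicate above a set limit carried over from the primary screen, none filed active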
A number is an active result; 0 = inactive; - = no result shown.

SMILES	DAX1 inh-1	SMARCA2 act	hcDAF-12 act	ssDAF-12 act	DAX1 inh-2	hgDAF-12 ag	SMARCA2 act conf	VP16 Luc act	LXRb hcDAF ctr	hcDAF12 ag	hgDAF12 conf	LXRb DAF12 ctr
COc1ccc(NC(=S)Nc2ccccn2)cc1	0	0	11	1.7	0	15	-	-	0	0	13	0
CCOc1ccc(NC(=O)c2cc3ccccc3cc2OC)cc1	0	0	7.0	0	6.3	0	-	-	0	6.1	-	-
CCn1nc(C)cc1C(=O)N1CCc2c([nH]c3ccccc23)C1c1cc(F)ccc1F (stereo not given)	0	9.0	6.2	0	-	14.4	0	6.3	-	-	12.7	0
O=C(Nc1ccccc1)c1cnc2ccccc2n1	0	0	7.5	1.1	0	11	-	-	0	7.4	-	-
Cc1sc2ncnc(N[C@@H](Cc3c[nH]c4ccccc34)C(=O)O)c2c1C	0	0	7.0	0	0	0	-	-	0	5.7	-	-
CC(=O)Nc1ccc(C=NNc2nnc(NN=Cc3ccc(NC(C)=O)cc3)c3ccccc23)cc1	0	0	0	0	0	0	-	-	-	-	-	-
COCCCNC(=O)c1cc2c(-c3ccc(Cl)cc3)nn(C)c2s1	0	0	0	0	0	0	-	-	-	-	-	-
CCCNC(=O)NCCc1c(C)[nH]c2ccccc12	0	0	0	0	0	0	-	-	-	-	-	-
COCCN(Cc1cc2cccc(C)c2n2nnnc12)C(=O)C(F)(F)F	0	0	0	0	0	0	-	-	-	-	-	-
Cc1ccc(C(=O)N/N=C2\CCc3ccccc32)c(C)c1	0	8.5	0	0	0	15.2	0	11.0	-	-	13.6	0
Cc1ccc(C(=O)c2cccc(N)c2)cc1C	0	0	0	0	0	0	-	-	-	-	-	-

Source: PubChem BioAssay
